Compound activity (PubChem BioAssay)
hERG WT inh: inhibitors of human wildtype KCNH2 potassium channel; Q12809; U2OS, BacMam KCNH2, thallium flux FluxOr; active compounds read low; activity change, % at 1.84 µM; 340,000 tested, 0.37% active;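 active = maximum activity change below -70%; inconclusive = maximum activity change between -70% and -50%; inactive = maximum activity change above -50%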
Target sequence (Q12809 whole entry, looked up): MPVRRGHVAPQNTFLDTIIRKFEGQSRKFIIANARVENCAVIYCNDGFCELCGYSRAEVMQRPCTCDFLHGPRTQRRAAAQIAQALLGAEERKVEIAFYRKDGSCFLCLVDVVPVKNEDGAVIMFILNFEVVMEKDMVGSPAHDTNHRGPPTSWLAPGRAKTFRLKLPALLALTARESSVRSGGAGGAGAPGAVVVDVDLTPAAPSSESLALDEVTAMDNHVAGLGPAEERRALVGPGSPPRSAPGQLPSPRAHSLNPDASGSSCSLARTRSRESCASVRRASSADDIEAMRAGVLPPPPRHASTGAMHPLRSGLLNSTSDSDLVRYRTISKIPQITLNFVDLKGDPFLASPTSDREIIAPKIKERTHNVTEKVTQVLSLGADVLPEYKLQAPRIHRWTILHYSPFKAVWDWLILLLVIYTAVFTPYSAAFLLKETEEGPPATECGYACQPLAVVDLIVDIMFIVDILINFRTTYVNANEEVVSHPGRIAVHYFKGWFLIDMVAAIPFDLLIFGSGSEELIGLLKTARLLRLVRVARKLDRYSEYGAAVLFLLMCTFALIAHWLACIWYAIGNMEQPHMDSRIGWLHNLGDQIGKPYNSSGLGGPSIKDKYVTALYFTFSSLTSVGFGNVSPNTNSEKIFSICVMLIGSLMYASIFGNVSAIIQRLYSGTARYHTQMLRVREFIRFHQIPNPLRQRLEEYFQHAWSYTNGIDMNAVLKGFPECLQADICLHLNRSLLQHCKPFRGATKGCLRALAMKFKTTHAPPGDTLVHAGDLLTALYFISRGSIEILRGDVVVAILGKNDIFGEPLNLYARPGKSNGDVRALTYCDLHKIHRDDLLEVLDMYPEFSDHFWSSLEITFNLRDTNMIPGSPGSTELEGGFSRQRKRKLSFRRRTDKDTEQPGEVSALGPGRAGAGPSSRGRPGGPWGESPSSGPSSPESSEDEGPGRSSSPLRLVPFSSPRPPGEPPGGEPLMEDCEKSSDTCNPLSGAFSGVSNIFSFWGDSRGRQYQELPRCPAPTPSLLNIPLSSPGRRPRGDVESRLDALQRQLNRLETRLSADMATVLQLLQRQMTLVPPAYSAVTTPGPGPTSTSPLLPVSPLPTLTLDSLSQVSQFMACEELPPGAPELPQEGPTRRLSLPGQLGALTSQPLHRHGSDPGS
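U2OS cells were transduced with wild-type KCNH2 virus (2.03 x 10^8 / mL) for 4 h at room temperature, then cultured overnight at 37 C. Thallium flux was read with FluxOr dye. Rate constants were normalized to DMSO controls.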
MCF10A rerep: induces DNA re-replication in MCF 10a normal breast cells | MCF 10A DNA re-replication, Hoechst nuclear intensity, 48 h | Potency, µM (top dose mostly 46.1 µM), hits mostly activators | 350,000 tested, 2.9% active; note: nearly all actives have a fitted effect of over 50% in size
KB-V1 MDR tox: KB-V1 MDR subline cytotoxicity. KB-V1 MDR cells viability, CellTiter-Glo, 72 h. Potency, µM (highest dose often 46.1 µM), hits mostly cytotoxic. 400,000 tested, 3.4% active. AID 1347076; note: nearly all actives have a fitted effect of over 60% in size
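In this primary screen, KB-V1 cells overexpressing P-gp are incubated with library compounds (lowest to highest concentration) for 72 h at 37 degrees C before a luminescent ATP viability read.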
KCNH2 3.1 block: blocks the human KCNH2 3.1 channel isoform | AID 720553 | U2OS KCNH2 3.1, thallium flux FluxOr; active compounds read low | activity change, % (tested at about 1.8 µM) | 340,000 tested, 0.95% active;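 active = maximum activity change below -70%; inconclusive = maximum activity change from -70% to -50%; inactive = maximum activity change above -50%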;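 note: thallium influx rate constant from kinetic fluorescence after stimulation buffer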
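We transduce U2OS cells with the mutant 3.1 virus, culture them overnight, load FluxOr with Red40 quencher for 45 min, then add stimulation buffer and read kinetically for 2 min to derive a normalized rate constant.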
KB-3-1 cytotox: KB-3-1 parental cell cytotoxicity; 400,000 tested, 1.4% active; Potency, µM (doses to about 46.1 µM), actives largely listed as cytotoxic; KB-3-1 viability, CellTiter-Glo ATP luminescence, 72 h; note: nearly all actives have a fitted effect of over 60% in size
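Using CellTiter-Glo luminescence, growth of non-resistant KB-3-1 adenocarcinoma cells is assessed 72 h after pin-tool compound addition at 37 °C. Normalized responses across the concentration series yield fitted curves.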
SW480 rereplic: inducers of DNA re-replication in SW480 colon cancer cells; SW480 DNA re-replication, Hoechst DNA content imaging, 48 h; Potency, µM (highest dose often 46.1 µM), most hits filed as activators; 340,000 tested, 1.8% active; AID 624297; note: nearly all actives have a fitted effect of over 55% in size
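250 cells/well; 23 nL cpd via pin tool; 48 hr, 37 C, 5% CO2; Hoechst 40 min; imager read of total nuclear intensity, ex 405/em 500-530 nm.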
Numbers stand for hits; - = inactive; ? = inconclusive; . = not tested or not shown; ! = repeats disagree; [ ] = another dose, or the depositor's remark. Compounds with a hit are over-represented: about 7.6% of the library has one in this group of screens. Unless noted, calls come from the whole dose curve; as a rule, active = well fitted curve in the direction sought with a large enough effect; inconclusive = small, poorly fitted or top-dose-only effect, or another doubt; inactive = no such curve, though single readings can be large; an effect the other way counts as inactive or inconclusive.

SMILES	hERG WT inh	MCF10A rerep	KB-V1 MDR tox	KCNH2 3.1 block	KB-3-1 cytotox	SW480 rereplic
COc1ccc(S(=O)(=O)N2CCCC(C(=O)Nc3cccnc3)C2)cc1Cl (centres undefined)	-	?	?	-	16µM	-[9.22 µM]
Cc1ccc(-c2nn(-c3ccccc3)cc2/C=C(\C#N)c2cccc(C#N)c2)o1	-	?	-	-	-	?
Cc1ccc(NC(=O)Cn2c(/C=C/c3ccccc3)nc3ccccc32)cc1C	-	16.4µM	?	-	-	?
Cc1cc(N2C(=O)C(O)=C(C(=O)c3ccc(C)o3)C2c2cccc(Oc3ccccc3)c2)no1 (centres undefined)	-	25.9µM	-	-	-	?
O=C(COC(=O)/C=C/c1ccc(Cl)cc1)Nc1ccccc1	-	-	-	-	-	-
COC(=O)C1=CN(c2ccc(F)cc2)C=C(C(=O)OC)C1c1cccc(Br)c1	-	15µM	?	-	?	23µM
CCCOc1ccc(C(=O)NNC(=S)NC(=O)CC)cc1	-	16µM	?	-	13µM	?
CCOC(=O)[C@]12CCC=C1N(Cc1ccc3c(c1)OCO3)C(=O)[C@H](CC(=O)NCC13CC4CC(CC(C4)C1)C3)C2	.	.	23µM	.	?	.
COc1cc(/C=C2\SC(N3CCc4ccccc4C3)=NC2=O)cc(OC)c1OC	-	?	2.3µM	-	?	-
Cc1ccc(S(=O)(=O)n2cnc3ccccc32)cc1[N+](=O)[O-]	-	-	-	-	-	-
Cc1nc2c3ccccc3n(Cc3ccccc3F)c2s1	-	15µM	?	-	-	-
Cc1ccc(NC(=O)c2c(C(=O)Nc3ccccc3)sc3nc(C)cc(=O)n23)cc1	-	-	-	-103	-	-
O=C(NCc1cccnc1)c1ccc(CS(=O)(=O)Cc2ccc(Cl)cc2)o1	-	-	-	-	-	-
C=CCNC(=S)NNC(=O)c1ccc(OCC(C)C)cc1	-	-	-	-	-	18µM
CN1C(=O)NC(c2cccc(F)c2)C2=C1CC(C)(C)CC2=O (centres undefined)	-	-	-	-	-	-
O=C(c1ccccc1)N1CCCc2ccccc21	-	-	-	-	-	-
Cc1nc2ncnn2c(N2CCN(C(c3ccccc3)c3ccccc3)CC2)c1C	-	?	23.1µM	-	-	-
O=C(Nc1ccccc1Cl)Nc1ccnn1C1CCN(C(=O)C2CCOC2)CC1 (centres undefined)	-	.	-	-	-	.
Cc1cc2nc(C(C)(C)C)c(Cc3ccccc3C(F)(F)F)n2c(C)c1Br	.	.	-	.	-	.
CSc1ccccc1NC(=O)Nc1cccc(Cl)c1	-	?	16µM	-	?	-
CCN(CC)CCC(c1ccc(N(C)C)cc1)c1c(OC)cc(OC)c2c(-c3ccccc3)cc(=O)oc12 (centres undefined)	-	-	-	-112	-	-
Cc1cc2c(cc1C)C(c1ccccc1Br)CC(=O)N2 (centres undefined)	-	?	23µM	-	18µM	?
CC(CCCC(C)(C)O)NC(=O)c1cc(COc2ccc3ncccc3c2)on1 (centres undefined)	-	-	5.8µM	-	?	-
COc1ccc(CNC(=O)CCCn2ncn3c(cc4occc43)c2=O)cc1	-	-	-	-114.2	-	-
CCOC(=O)CN1C(c2ccc(O)cc2)Nc2ccc(Br)cc2C1c1ccccc1 (centres undefined)	-	18.4µM	?	-	?	?
SMILES	hERG WT inh	MCF10A rerep	KB-V1 MDR tox	KCNH2 3.1 block	KB-3-1 cytotox	SW480 rereplic
C/C(CC(=O)Nc1ccc(C)c(Cl)c1)=N\NC(=O)c1ccco1	-	18µM	?	-	-	-
COc1cc(C(=O)NCC(c2cccs2)N2CCOCC2)ccc1OCc1ccccc1 (centres undefined)	-	.	-	-	-	.
CC(C)c1cccc(-c2ccc3c(c2)S(=O)(=O)c2cccc(C(=O)NCc4ccccc4)c2C3=O)c1	-	?	?	-	?	-
C/C(=N\NC(=O)c1ccccc1NC(=O)c1ccc(Cl)cc1)c1ccncc1	-	-	1.3µM	-	1.5µM	-
COc1ccc(CN(C(=O)c2ccco2)c2ccc(C)c(C)c2)cc1	-	10.3µM	?	-	16.4µM	16.4µM
Cc1cc(N2CCN(c3ccc(C(F)(F)F)cc3[N+](=O)[O-])CC2)c2ccccc2n1	-98	?	-	-102	?	-
O=C(COC(=O)/C(=C/c1cccs1)c1cccs1)NC(c1ccccc1)c1ccccc1	-	-	8.2µM	-	-	-
O=C(Nc1ccc(S(=O)(=O)N2CCOCC2)cc1)c1ccc(Cl)c([N+](=O)[O-])c1	-	?	-	-	-	?
CCC(C)[C@@H](NC(=O)OC(C)(C)C)c1nnc(S(=O)(=O)Cc2cccc(C)c2)o1 (some centres undefined)	-	16.4µM	-	-	-	?
CN(Cc1ccc(F)cc1)C(=O)c1cccc(S(=O)(=O)N2CCN(c3ccc(F)cc3)CC2)c1	-	-	?	-	13µM	?
CC(Nc1nc(-c2ccccc2F)nc2ccccc12)c1ccccc1 (centres undefined)	-	?	-	-	-	-
Cc1ccc(S(=O)(=O)N2CCOCC2)cc1C(=O)Nc1cc(S(=O)(=O)N2CCCCC2)ccc1O	-	-	-	?	-	-
O=C(/C(=N/N=C/c1ccc(O)c(O)c1O)c1ccccc1)c1ccccc1	-	?	?	-	?	?
NS(=O)(=O)c1ccc(CCNCc2ccccc2OCc2ccc(F)cc2)cc1	-	-	-	-76	-	-
CN(CC1COc2ccccc2O1)C(=O)c1cccc(S(=O)(=O)N2CCCC2)c1 (centres undefined)	-	-	8.2µM	-	-	-
CC1CCCCN1CCCNC(=O)c1ccc2nc(N3CCCCC3)sc2c1 (centres undefined)	-	-	-	-	-	-
Cc1ccc(NC(=O)CN2CCCN(S(=O)(=O)c3ccc(Br)s3)CC2)cc1	-	-	4.6µM	-	-	-
CCN(CC)S(=O)(=O)c1nnc(NC(=O)COc2cccc(C)c2)s1	.	.	-	.	-	.
Cc1[nH]c2ccccc2c1/C=N/Nc1cccc(C(=O)O)c1	-	-	-	-	-	-
COc1ccc(-c2nc(SC(C)C(=O)NCC3CCCO3)n[nH]2)cc1 (centres undefined)	-	13µM	-	-	?	16µM
COc1ccc(C)cc1NC(=O)C(C)N(c1ccc(C)cc1)S(C)(=O)=O (centres undefined)	-	-	-	-	-	-
CCn1c(CC(=O)Nc2ccc(F)cc2)nnc1SCC(=O)N1CCOCC1	-	-	-	-	-	-
Oc1ccccc1C=NNC(=S)Nc1ccc(F)cc1	-	?	-	-	?	-
COc1ccc(C(C(=O)NCC2CCCO2)N(C(=O)CNC(=O)c2cccs2)c2ccccc2C)cc1OC (centres undefined)	-	-	-	-	-	-
Cc1nc2ncccn2c1-c1csc(Nc2ccc(N(C)C)cc2)n1	-	?	?	-	0.012µM	?
CCCc1nc2ccccc2c(C(=O)OCC(=O)NCc2ccco2)c1CC	-	-	5.8µM	-	-	-
